According to PubChem BioAssay (EPA / NIEHS):
Calls of active or inactive are those of the source. How the source made its calls: active means hit-call score of the fitted dose curve at least 0.9, where 1 is the maximum; inactive means score below 0.9.

How the values were obtained:
Conditions in all cases: mRNA level, 48 h; actives raise or lower the signal
[1] = read-out: adenosine kinase (ADK) gene, ADK (gene 132); experiment: LTEA_HepaRG_ADK: Life Technologies and Expression Analysis (LTEA) Assay for adenosine kinase (ADK) gene using HepaRG (AID 2283471)
Outline: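 HepaRG (human liver), 48 h chemical exposure, 8-pt half-log series, top 100 uM, 0.5% DMSO vehicle. Readout: ADK mRNA by qRT-PCR vs housekeeping genes; bidirectional curve fit relative to DMSO baseline.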

[2] = read-out: BCL2L11 (gene 10018); experiment: LTEA_HepaRG_BCL2L11: Life Technologies and Expression Analysis (LTEA) Assay for Bcl-2 (BCL2L11) gene using HepaRG (AID 2283473)
Outline: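 Read-out is BCL2L11 transcript level by qRT-PCR, normalized to three housekeeping genes and fitted bidirectionally against 0.5% DMSO vehicle. HepaRG cells received chemicals for 48 h in serum-free induction medium, 100 uM down in half-log dilutions.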

[3] = read-out: Apolipoprotein A-V (APOA5) gene, APOA5 (gene 116519); experiment: LTEA_HepaRG_APOA5: Life Technologies and Expression Analysis (LTEA) Assay for Apolipoprotein A-V (APOA5) gene using HepaRG (AID 2283474)
Outline: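 Readout is APOA5 transcript level by qRT-PCR on Fluidigm dynamic arrays, normalized to three housekeeping genes. HepaRG cultures received chemicals for 48 h at up to 100 uM (half-log steps, 0.5% DMSO), with gain or loss scored relative to DMSO.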

[4] = read-out: Apoptosis regulator Bcl-2 (Homo sapiens) (UniProt P10415); experiment: LTEA_HepaRG_BCL2: Life Technologies and Expression Analysis (LTEA) Assay for Bcl-2 gene using HepaRG (AID 2283475)
Outline: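 Each chemical was tested in duplicate on HepaRG cultures held in serum-free induction medium for 48 h, highest concentration 100 uM with half-log dilutions. Transcript levels came from multiplexed qRT-PCR, normalised to housekeeping genes; activity was scored in either direction relative to DMSO.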

[5] = read-out: Bcl-2 (BID) gene, BID (gene 637); experiment: LTEA_HepaRG_BID: Life Technologies and Expression Analysis (LTEA) Assay for Bcl-2 (BID) gene using HepaRG (AID 2283476)
Outline: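 Assay used HepaRG hepatic cells treated 48 h in serum-free medium with half-log dilutions from 100 uM. Endpoint: BID mRNA, qRT-PCR, normalized to ACTB/GAPDH/POLR2A.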

[6] = read-out: Caspase-3 (Homo sapiens) (UniProt P42574); experiment: LTEA_HepaRG_CASP3: Life Technologies and Expression Analysis (LTEA) Assay for cysteine-aspartic acid protease (CASP3) using HepaRG (AID 2283477)
Outline: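 Read-out is CASP3 mRNA level by TaqMan qRT-PCR in human HepaRG cells after 48 h chemical exposure. Eight half-log concentrations topping at 100 uM were tested in 0.5% DMSO; gain or loss was fitted relative to DMSO.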

[7] = read-out: Cytochrome P450 (CYP24A1), CYP24A1 (gene 1591); experiment: LTEA_HepaRG_CYP24A1: Life Technologies and Expression Analysis (LTEA) Assay for Cytochrome P450 (CYP24A1) using HepaRG (AID 2283478)
Outline: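 HepaRG, 48 h chemical exposure, 8-pt half-log CRC from 100 uM, 0.5% DMSO vehicle, duplicates. Endpoint: CYP24A1 mRNA by Fluidigm TaqMan qRT-PCR, normalized ACTB/GAPDH/POLR2A; gain/loss fit vs DMSO.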

[8] = read-out: Cytochrome P450 (CYP1A2), CYP1A2 (gene 1544); experiment: LTEA_HepaRG_CYP1A2: Life Technologies and Expression Analysis (LTEA) Assay for Cytochrome P450 (CYP1A2) using HepaRG (AID 2283479)
Outline: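 CYP1A2 transcript induction or loss, quantified by Fluidigm qRT-PCR against three housekeeping genes, was fitted bidirectionally against 0.5% DMSO controls. Human HepaRG cells received eight half-log concentrations from 100 uM over 48 h.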

[9] = read-out: cysteine-aspartic acid protease (CASP8), CASP8 (gene 841); experiment: LTEA_HepaRG_CASP8: Life Technologies and Expression Analysis (LTEA) Assay for cysteine-aspartic acid protease (CASP8) using HepaRG (AID 2283480)
Outline: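 CASP8 transcript measured by TaqMan qRT-PCR with ACTB/GAPDH/POLR2A normalization, after 48 h chemical exposure of HepaRG cells in serum-free induction medium. Eight concentrations, top 100 uM, half-log steps, 0.5% DMSO vehicle; fits in both directions versus DMSO.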

[10] = read-out: Cytochrome P450 (CYP2B6), CYP2B6 (gene 1555); experiment: LTEA_HepaRG_CYP2B6: Life Technologies and Expression Analysis (LTEA) Assay for Cytochrome P450 (CYP2B6) using HepaRG (AID 2283481)
Outline: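 HepaRG cells plated 48 h, switched to serum-free induction medium, then dosed 48 h (8 points, half-log from 100 uM, 0.5% DMSO). RNA isolated; CYP2B6 expression measured by qRT-PCR; gain or loss fitted relative to DMSO.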

[11] = read-out: CYP2C8 (gene 1558); experiment: LTEA_HepaRG_CYP2C8: Life Technologies and Expression Analysis (LTEA) Assay for CYP2C8 using HepaRG (AID 2283483)
Outline: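 CYP2C8 expression measured by TaqMan qRT-PCR and normalized to three housekeeping genes. HepaRG cultures were treated for 48 h with an eight-point half-log series topping at 100 uM, vehicle 0.5% DMSO, duplicates; fitted both directions against DMSO.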

[12] = read-out: CYP2C9 (gene 1559); experiment: LTEA_HepaRG_CYP2C9: Life Technologies and Expression Analysis (LTEA) Assay for CYP2C9 using HepaRG (AID 2283484)
Outline: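 CYP2C9 transcript level, quantified by TaqMan qRT-PCR against three housekeeping genes, was fitted bidirectionally relative to 0.5% DMSO. HepaRG cultures were treated 48 h, in duplicate, at eight half-log concentrations topping at 100 uM.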

[13] = read-out: CYP2E1 (gene 1571); experiment: LTEA_HepaRG_CYP2E1: Life Technologies and Expression Analysis (LTEA) Assay for CYP2E1 using HepaRG (AID 2283485)
Outline: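 Assay uses 48 h exposure of HepaRG hepatic cells, eight concentrations to 100 uM. Expression of CYP2E1 is quantified by TaqMan qRT-PCR with ACTB, GAPDH and POLR2A normalization; curves fitted in both directions relative to vehicle.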

[14] = read-out: CYP4A11 (gene 1579); experiment: LTEA_HepaRG_CYP4A11: Life Technologies and Expression Analysis (LTEA) Assay for CYP4A11 using HepaRG (AID 2283486)
Outline: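 HepaRG, 48 h chem exposure, 8 conc (100 uM top, half-log), 0.5% DMSO vehicle; qRT-PCR readout, housekeeping-gene normalized; bidirectional curve fit vs DMSO baseline.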

[15] = read-out: Cytochrome P450 3A4 (Homo sapiens) (UniProt P08684); experiment: LTEA_HepaRG_CYP3A4: Life Technologies and Expression Analysis (LTEA) Assay for CYP3A4 using HepaRG (AID 2283487)
Outline: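 CYP3A4 transcript measured by TaqMan qRT-PCR and normalized to three housekeeping genes after 48 h chemical exposure of human HepaRG cells. Top concentration 100 uM, half-log steps, 0.5% DMSO vehicle; gain or loss fitted against DMSO baseline.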

[16] = read-out: DNA damage-inducible transcript 3 (DDIT3), DDIT3 (gene 1649); experiment: LTEA_HepaRG_DDIT3: Life Technologies and Expression Analysis (LTEA) Assay for DNA damage-inducible transcript 3 (DDIT3) using HepaRG (AID 2283488)
Outline: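 Eight-point concentration-response (100 uM highest, half-log dilutions) in HepaRG, 48 h, duplicate wells. Endpoint: qRT-PCR mRNA, normalized (ACTB, GAPDH, POLR2A), bidirectional fitting with DMSO as baseline.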

[17] = read-out: Pro-epidermal growth factor (Homo sapiens) (UniProt P01133); experiment: LTEA_HepaRG_EGF: Life Technologies and Expression Analysis (LTEA) Assay for Epidermal growth factor (EGF) using HepaRG (AID 2283489)
Outline: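 HepaRG, 48 h dosing, 100 uM top, half-log x8, 0.5% DMSO. Readout: TaqMan qRT-PCR (Fluidigm array), housekeeping-normalized. Gain or loss of signal fit vs DMSO.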

[18] = read-out: Early growth response protein 1 (EGR1) transcription factor, EGR1 (gene 1958); experiment: LTEA_HepaRG_EGR1: Life Technologies and Expression Analysis (LTEA) Assay for Early growth response protein 1 (EGR1) transcription factor using HepaRG (AID 2283490)
Outline: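 EGR1 transcript levels quantified by qRT-PCR (Fluidigm arrays) against three housekeeping genes after 48 h chemical exposure of HepaRG cells. Eight-point half-log series topping at 100 uM, 0.5% DMSO vehicle, analyzed for gain or loss.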

[19] = read-out: Cytochrome P450 2C19 (Homo sapiens) (UniProt P33261); experiment: LTEA_HepaRG_CYP2C19: Life Technologies and Expression Analysis (LTEA) Assay for CYP2C19 using HepaRG (AID 2283482)
Outline: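 Transcript levels of CYP2C19 were quantified by qRT-PCR after HepaRG cells were treated for 48 hours with test chemicals up to 100 uM (eight half-log concentrations, 0.5% DMSO vehicle). Gain or loss of signal was fitted relative to DMSO.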

Measured: AC50

Chain of Caspase-3 (Homo sapiens) (P42574 whole entry, looked up): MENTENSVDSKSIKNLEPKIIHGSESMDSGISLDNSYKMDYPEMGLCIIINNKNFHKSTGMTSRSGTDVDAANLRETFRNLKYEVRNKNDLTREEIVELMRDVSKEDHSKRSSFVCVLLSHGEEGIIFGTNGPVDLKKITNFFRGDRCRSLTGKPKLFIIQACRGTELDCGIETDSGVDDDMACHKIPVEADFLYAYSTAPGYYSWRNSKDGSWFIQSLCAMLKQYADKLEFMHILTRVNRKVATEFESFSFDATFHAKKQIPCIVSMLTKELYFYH
Chain of Cytochrome P450 2C19 (Homo sapiens) (P33261 whole entry, looked up): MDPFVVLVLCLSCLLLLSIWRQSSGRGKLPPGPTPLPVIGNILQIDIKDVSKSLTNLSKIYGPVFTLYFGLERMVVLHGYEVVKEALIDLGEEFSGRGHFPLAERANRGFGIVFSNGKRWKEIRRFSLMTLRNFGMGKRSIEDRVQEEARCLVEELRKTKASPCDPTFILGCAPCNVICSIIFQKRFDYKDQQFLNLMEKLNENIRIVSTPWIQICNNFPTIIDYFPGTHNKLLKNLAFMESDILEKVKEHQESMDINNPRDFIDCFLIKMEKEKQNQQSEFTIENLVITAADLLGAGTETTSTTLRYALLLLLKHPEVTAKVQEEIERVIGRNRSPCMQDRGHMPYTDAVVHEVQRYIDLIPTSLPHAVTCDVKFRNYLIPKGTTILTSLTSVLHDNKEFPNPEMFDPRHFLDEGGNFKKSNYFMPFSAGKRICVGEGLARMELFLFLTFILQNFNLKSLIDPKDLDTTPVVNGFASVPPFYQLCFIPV
Chain of Cytochrome P450 3A4 (Homo sapiens) (P08684 whole entry, looked up): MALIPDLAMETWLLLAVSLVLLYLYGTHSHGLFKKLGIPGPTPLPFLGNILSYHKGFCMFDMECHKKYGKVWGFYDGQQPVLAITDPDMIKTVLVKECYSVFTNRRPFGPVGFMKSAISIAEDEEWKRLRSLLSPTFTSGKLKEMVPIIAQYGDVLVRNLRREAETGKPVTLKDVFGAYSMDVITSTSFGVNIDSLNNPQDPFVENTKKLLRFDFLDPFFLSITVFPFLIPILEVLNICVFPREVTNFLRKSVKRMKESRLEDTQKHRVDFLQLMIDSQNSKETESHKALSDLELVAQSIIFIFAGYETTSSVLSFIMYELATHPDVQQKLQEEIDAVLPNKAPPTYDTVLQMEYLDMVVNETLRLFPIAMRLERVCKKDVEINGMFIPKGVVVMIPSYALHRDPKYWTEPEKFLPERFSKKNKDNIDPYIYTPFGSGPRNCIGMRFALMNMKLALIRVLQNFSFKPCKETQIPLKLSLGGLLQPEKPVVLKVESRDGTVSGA
Chain of Apoptosis regulator Bcl-2 (Homo sapiens) (P10415 whole entry, looked up): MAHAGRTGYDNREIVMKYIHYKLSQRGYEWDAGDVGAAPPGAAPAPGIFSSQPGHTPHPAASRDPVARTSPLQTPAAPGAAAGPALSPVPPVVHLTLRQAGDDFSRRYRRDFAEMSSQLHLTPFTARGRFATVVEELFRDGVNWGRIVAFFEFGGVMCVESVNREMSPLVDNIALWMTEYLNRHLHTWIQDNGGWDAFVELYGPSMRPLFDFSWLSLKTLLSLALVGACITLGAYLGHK

O=C1O[C@H]([C@@H](O)CO)C(O)=C1O
inactive: [1] | [2] | [3] | [4] | [5] | [6] | [7] | [8] | [9] | [10] | [11] | [12] | [13] | [14] | [15] | [16] | [17] | [18]

CC(=O)N1CCN(c2ccc(OC[C@H]3CO[C@](Cn4ccnc4)(c4ccc(Cl)cc4Cl)O3)cc2)CC1
inactive: [2] | [5] | [6]
active: [1] 65 µM | [3] 17.8 µM | [4] 11.5 µM | [8] 26 µM | [9] 82.8 µM | [10] 12.7 µM | [11] 22.9 µM | [12] 12.7 µM | [13] 12.9 µM | [14] 12.4 µM | [16] 12.9 µM | [18] 38.4 µM

O=C(O)c1ccccc1C(=O)OCc1ccccc1
inactive: [1] | [2] | [3] | [4] | [5] | [6] | [7] | [8] | [9] | [10] | [11] | [12] | [13] | [15] | [16] | [17] | [18]
active: [14] 26.2 µM

CC1=CC(=O)/C(=C(/C)O)C(=O)O1
inactive: [1] | [2] | [3] | [4] | [5] | [6] | [7] | [8] | [9] | [10] | [11] | [12] | [13] | [14] | [15] | [16] | [17] | [18]

COCC(C)OCC(C)OCC(C)O (stereo not given)
inactive: [1] | [2] | [3] | [4] | [5] | [6] | [7] | [8] | [9] | [19] | [11] | [12] | [14] | [15] | [16] | [17] | [18]
active: [10] 25.8 µM | [13] 50 µM

CC(C)(c1cc(Br)c(O)c(Br)c1)c1cc(Br)c(O)c(Br)c1
inactive: [2] | [3] | [4] | [5] | [7] | [8] | [9] | [19] | [11] | [12] | [14] | [15] | [16] | [17]
active: [1] 92.5 µM | [10] 89.3 µM | [13] 85.6 µM | [18] 76.1 µM

OC12N=C(c3ccccc3)SC1Cc1cc(Cl)ccc12 (stereo not given)
inactive: [1] | [5] | [6] | [7] | [9] | [17] | [18]
active: [2] 2.86 µM | [3] 25.2 µM | [4] 20.3 µM | [8] 1.25 µM | [10] 11.6 µM | [19] 80.4 µM | [11] 39.6 µM | [12] 37.7 µM | [13] 16 µM | [14] 49 µM | [15] 81.3 µM | [16] 2.33 µM
